Measurements taken from PubChem BioAssay AID1159580 (chemical genetic matrix, 2015).
Screen size: about 5,500 compounds; about 2,000 (36%) were called active. Inconclusive results (about 18%) are left out. Cut-off read from the data, not from the text of the source: active = normalized growth mostly below about 0.91 (no sharp cut-off); inconclusive = no clear call, values can overlap the other calls; inactive = mostly above about 0.92. Some of the results follow.

Assay: chemical genetic growth profiling, strain panel (AID 1159580);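 note: tested at 20 µM; growth read once vehicle control cultures reached saturation at 30 °C; 1 = growth at the plate median or of vehicle wells; lower values mean less growth of the strain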
Details: growth OD

Measured: normalized growth

Cc1c(NC(=O)c2cccnc2)c(=O)n(-c2ccccc2)n1C
inactive: S. cerevisiae deletion strains, locus YJR066W, strain TOR1, active compounds read low 0.958 | S. cerevisiae deletion strains, locus YJR075W, strain HOC1, active compounds read low 0.99 | S. cerevisiae deletion strains, locus YKL009W, strain mrt4, active compounds read low 0.958 | S. cerevisiae deletion strains, locus YKL068W, active compounds read low 0.99 | S. cerevisiae deletion strains, locus YKL085W, strain MDH1 (second series), active compounds read low 0.988 | S. cerevisiae deletion strains, locus YKL085W, strain MDH1, active compounds read low 0.988 | S. cerevisiae deletion strains, locus YKL160W, strain elf1, active compounds read low 1.02 | S. cerevisiae deletion strains, locus YKL190W, strain CNB1, active compounds read low 0.989 | S. cerevisiae deletion strains, locus YKR001C, strain vps1, active compounds read low 0.991 | S. cerevisiae deletion strains, locus YKR026C, strain gcn3, active compounds read low 0.997 | S. cerevisiae deletion strains, locus YKR091W, strain srl3, active compounds read low 1 | S. cerevisiae deletion strains, locus YLL001W, strain dnm1, active compounds read low 0.986 | S. cerevisiae deletion strains, locus YLL026W, active compounds read low 0.993 | S. cerevisiae deletion strains, locus YLL041C, strain sdh2, active compounds read low 0.996 | S. cerevisiae deletion strains, locus YLR027C, strain aat2, active compounds read low 1 | S. cerevisiae deletion strains, locus YLR039C, strain RIC1, active compounds read low 0.974 | S. cerevisiae deletion strains, locus YLR058C, strain SHM2, active compounds read low 0.982 | S. cerevisiae deletion strains, locus YLR102C, strain apc9, active compounds read low 0.989 | S. cerevisiae deletion strains, locus YLR113W, strain HOG1, active compounds read low 1.06 | S. cerevisiae deletion strains, locus YLR221C, strain rsa3, active compounds read low 1.01 | S. cerevisiae deletion strains, locus YLR258W, strain gsy2, active compounds read low 0.997 | S. cerevisiae deletion strains, locus YLR262C, strain YPT6 (second series), active compounds read low 1.02 | S. cerevisiae deletion strains, locus YLR262C, strain YPT6, active compounds read low 0.961 | S. cerevisiae deletion strains, locus YLR268W, strain sec22, active compounds read low 0.982 | S. cerevisiae deletion strains, locus YLR320W, strain mms22, active compounds read low 1 | S. cerevisiae deletion strains, locus YLR330W, strain CHS5, active compounds read low 1 | S. cerevisiae deletion strains, locus YLR342W, strain FKS1 (second series), active compounds read low 1.09 | S. cerevisiae deletion strains, locus YLR342W, strain FKS1, active compounds read low 1 | S. cerevisiae deletion strains, locus YLR357W, strain rsc2, active compounds read low 0.963 | S. cerevisiae deletion strains, locus YLR370C, strain arc18, active compounds read low 1 | S. cerevisiae deletion strains, locus YLR371W, strain rom2, active compounds read low 0.998 | S. cerevisiae deletion strains, locus YLR384C, strain iki3, active compounds read low 0.999 | S. cerevisiae deletion strains, locus YLR418C, strain cdc73, active compounds read low 1.01 | S. cerevisiae deletion strains, locus YML016C, strain PPZ1, active compounds read low 0.994 | S. cerevisiae deletion strains, locus YML032C, strain rad52, active compounds read low 0.971 | S. cerevisiae deletion strains, locus YML120C, strain ndi1, active compounds read low 1.02 | S. cerevisiae deletion strains, locus YML124C, strain tub3, active compounds read low 0.999 | S. cerevisiae deletion strains, locus YMR058W, strain fet3, active compounds read low 1 | S. cerevisiae deletion strains, locus YMR078C, strain ctf18, active compounds read low 0.984 | S. cerevisiae deletion strains, locus YMR125W, strain sto1, active compounds read low 0.969 | S. cerevisiae deletion strains, locus YMR129W, active compounds read low 0.997 | S. cerevisiae deletion strains, locus YMR205C, strain PFK2, active compounds read low 0.959 | S. cerevisiae deletion strains, locus YMR223W, strain ubp8, active compounds read low 1.02 | S. cerevisiae deletion strains, locus YMR231W, strain pep5, active compounds read low 1 | S. cerevisiae deletion strains, locus YMR263W, strain SAP30, active compounds read low 0.987 | S. cerevisiae deletion strains, locus YMR307W, strain GAS1, active compounds read low 0.961 | S. cerevisiae deletion strains, locus YNL067W, strain RPL9B, active compounds read low 0.971 | S. cerevisiae deletion strains, locus YNL071W, strain lat1, active compounds read low 1.01 | S. cerevisiae deletion strains, locus YNL153C, strain GIM3, active compounds read low 0.952 | S. cerevisiae deletion strains, locus YNL183C, strain NPR1, active compounds read low 0.967 | S. cerevisiae deletion strains, locus YNL209W, strain ssb2, active compounds read low 1.01 | S. cerevisiae deletion strains, locus YNL233W, strain BNI4, active compounds read low 0.941 | S. cerevisiae deletion strains, locus YNL248C, strain rpa49, active compounds read low 1.01 | S. cerevisiae deletion strains, locus YNL250W, strain rad50, active compounds read low 0.975 | S. cerevisiae deletion strains, locus YNL271C, strain bni1, active compounds read low 0.991 | S. cerevisiae deletion strains, locus YNL298W, strain CLA4, active compounds read low 0.997 | S. cerevisiae deletion strains, locus YNL307C, strain MCK1, active compounds read low 0.995 | S. cerevisiae deletion strains, locus YNL322C, strain KRE1 (second series), active compounds read low 0.995 | S. cerevisiae deletion strains, locus YNL322C, strain KRE1, active compounds read low 0.996 | S. cerevisiae deletion strains, locus YNR049C, strain mso1, active compounds read low 0.997 | S. cerevisiae deletion strains, locus YNR052C, strain pop2, active compounds read low 0.996 | S. cerevisiae deletion strains, locus YOL006C, strain TOP1, active compounds read low 0.928 | S. cerevisiae deletion strains, locus YOL012C, strain htz1 0.85 | S. cerevisiae deletion strains, locus YOL147C, strain pex11, active compounds read low 1 | S. cerevisiae deletion strains, locus YOR001W, strain rrp6, active compounds read low 1.01 | S. cerevisiae deletion strains, locus YOR061W, strain CKA2, active compounds read low 0.969 | S. cerevisiae deletion strains, locus YOR069W, strain VPS5, active compounds read low 1 | S. cerevisiae deletion strains, locus YOR070C, strain gyp1, active compounds read low 1 | S. cerevisiae deletion strains, locus YOR080W, strain dia2, active compounds read low 0.99 | S. cerevisiae deletion strains, locus YOR083W, strain WHI5, active compounds read low 1.02 | S. cerevisiae deletion strains, locus YOR106W, strain vam3, active compounds read low 1.01 | S. cerevisiae deletion strains, locus YOR136W, strain idh2, active compounds read low 0.983 | S. cerevisiae deletion strains, locus YOR144C, strain elg1, active compounds read low 0.994 | S. cerevisiae deletion strains, locus YOR184W, strain ser1, active compounds read low 0.985 | S. cerevisiae deletion strains, locus YOR231W, strain MKK1, active compounds read low 1.05 | S. cerevisiae deletion strains, locus YOR265W, strain rbl2, active compounds read low 0.993 | S. cerevisiae deletion strains, locus YOR270C, strain vph1, active compounds read low 1 | S. cerevisiae deletion strains, locus YOR290C, strain snf2, active compounds read low 0.98 | S. cerevisiae deletion strains, locus YOR316C, strain cot1, active compounds read low 0.986 | S. cerevisiae deletion strains, locus YPL051W, strain arl3, active compounds read low 1.01 | S. cerevisiae deletion strains, locus YPL078C, strain atp4, active compounds read low 1.01 | S. cerevisiae deletion strains, locus YPL106C, strain sse1, active compounds read low 0.992 | S. cerevisiae deletion strains, locus YPL240C, strain hsp82, active compounds read low 0.995 | S. cerevisiae deletion strains, locus YPL256C, strain CLN2, active compounds read low 1.03 | S. cerevisiae deletion strains, locus YPR119W, strain clb2, active compounds read low 0.985 | S. cerevisiae deletion strains, locus YPR141C, strain kar3, active compounds read low 0.99 | S. cerevisiae deletion strains, locus YPR163C, strain tif3, active compounds read low 0.996 | S. cerevisiae deletion strains, locus YPR167C, strain met16, active compounds read low 0.991 | S. cerevisiae deletion strains, strain wtn01, active compounds read low 1.02 | S. cerevisiae strains, strain wild type, active compounds read low 0.983
